Columns and labels:
Experiment in all cases: log2 ratio of Biotin-Ahx-Ub-VS probe labelling (fragment/DMSO); higher = less target engagement (more negative = stronger competition), active = hit call of the paper (q ≤ 0.05, log2 ratio ≤ -1)
Conditions in all cases: compound concentration: 200 uM; treatment time: 3 h
USP42 = target: T1, USP42 (UniProt Q9H9J4)
T1 sequence (whole entry): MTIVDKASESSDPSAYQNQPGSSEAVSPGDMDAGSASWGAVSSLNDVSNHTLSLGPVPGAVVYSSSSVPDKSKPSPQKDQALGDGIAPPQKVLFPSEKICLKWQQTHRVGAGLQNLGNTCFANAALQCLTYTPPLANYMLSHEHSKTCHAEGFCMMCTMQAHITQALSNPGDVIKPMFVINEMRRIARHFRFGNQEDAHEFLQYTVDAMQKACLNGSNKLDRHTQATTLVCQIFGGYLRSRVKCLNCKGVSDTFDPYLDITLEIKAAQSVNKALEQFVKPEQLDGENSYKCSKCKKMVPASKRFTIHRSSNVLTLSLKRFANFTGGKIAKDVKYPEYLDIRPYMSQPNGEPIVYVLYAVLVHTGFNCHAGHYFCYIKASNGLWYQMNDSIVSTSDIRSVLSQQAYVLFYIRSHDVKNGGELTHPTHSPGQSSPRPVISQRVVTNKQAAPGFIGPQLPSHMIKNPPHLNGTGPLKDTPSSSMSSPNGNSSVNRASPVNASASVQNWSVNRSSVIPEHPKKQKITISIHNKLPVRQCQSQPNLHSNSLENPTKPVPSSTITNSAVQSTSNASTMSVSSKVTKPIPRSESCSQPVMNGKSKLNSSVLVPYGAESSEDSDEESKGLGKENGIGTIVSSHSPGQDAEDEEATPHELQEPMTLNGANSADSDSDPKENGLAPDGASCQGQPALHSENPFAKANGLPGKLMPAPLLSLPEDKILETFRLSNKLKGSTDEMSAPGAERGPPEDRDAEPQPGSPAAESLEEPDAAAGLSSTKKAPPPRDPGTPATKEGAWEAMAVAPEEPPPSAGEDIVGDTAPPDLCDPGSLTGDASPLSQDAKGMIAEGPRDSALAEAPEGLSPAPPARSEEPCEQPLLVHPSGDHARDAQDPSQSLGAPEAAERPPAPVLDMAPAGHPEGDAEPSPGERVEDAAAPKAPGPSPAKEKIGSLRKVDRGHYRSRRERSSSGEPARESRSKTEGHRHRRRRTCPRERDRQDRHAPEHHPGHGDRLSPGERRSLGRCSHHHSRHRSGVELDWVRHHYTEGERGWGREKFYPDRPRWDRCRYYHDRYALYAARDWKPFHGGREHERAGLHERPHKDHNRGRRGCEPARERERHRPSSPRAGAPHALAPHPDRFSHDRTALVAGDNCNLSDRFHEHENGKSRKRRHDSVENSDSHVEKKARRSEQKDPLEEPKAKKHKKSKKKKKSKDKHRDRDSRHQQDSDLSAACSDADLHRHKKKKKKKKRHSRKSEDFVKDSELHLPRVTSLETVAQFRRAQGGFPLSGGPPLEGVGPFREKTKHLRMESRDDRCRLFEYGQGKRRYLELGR
Method in brief: (§1)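 Each value is an average log2 ratio of fragment to vehicle, tested by unpaired t-test. The underlying Spectronaut label-free quantities were global-median-normalised, and only proteins with ≥2 unique peptides were included. Triplicate HEK293T lysate samples (495 µg) were exposed to fragment at 200 µM or vehicle for 3 h, then to Biotin-Ahx-Ub-VS at 0.5 µM final for 1 h, before NeutrAvidin enrichment of labelled DUBs, LysC and trypsin digestion, and diaPASEF LC-MS/MS.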

USP46 = USP46 (UniProt P62068)
USP46, sequence (P62068 whole entry): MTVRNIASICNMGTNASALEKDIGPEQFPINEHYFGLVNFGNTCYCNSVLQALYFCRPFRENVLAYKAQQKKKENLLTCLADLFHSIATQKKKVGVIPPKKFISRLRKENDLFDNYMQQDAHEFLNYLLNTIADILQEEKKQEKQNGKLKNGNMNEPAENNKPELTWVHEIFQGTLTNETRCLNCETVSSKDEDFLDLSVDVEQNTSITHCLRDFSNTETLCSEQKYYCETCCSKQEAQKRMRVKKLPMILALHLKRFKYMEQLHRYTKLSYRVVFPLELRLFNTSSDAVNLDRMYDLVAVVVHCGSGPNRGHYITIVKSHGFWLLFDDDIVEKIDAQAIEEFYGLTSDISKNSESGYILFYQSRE
Method in brief: as §1

USP47 = target: T2, USP47 (UniProt Q96K76)
T2 sequence (whole entry): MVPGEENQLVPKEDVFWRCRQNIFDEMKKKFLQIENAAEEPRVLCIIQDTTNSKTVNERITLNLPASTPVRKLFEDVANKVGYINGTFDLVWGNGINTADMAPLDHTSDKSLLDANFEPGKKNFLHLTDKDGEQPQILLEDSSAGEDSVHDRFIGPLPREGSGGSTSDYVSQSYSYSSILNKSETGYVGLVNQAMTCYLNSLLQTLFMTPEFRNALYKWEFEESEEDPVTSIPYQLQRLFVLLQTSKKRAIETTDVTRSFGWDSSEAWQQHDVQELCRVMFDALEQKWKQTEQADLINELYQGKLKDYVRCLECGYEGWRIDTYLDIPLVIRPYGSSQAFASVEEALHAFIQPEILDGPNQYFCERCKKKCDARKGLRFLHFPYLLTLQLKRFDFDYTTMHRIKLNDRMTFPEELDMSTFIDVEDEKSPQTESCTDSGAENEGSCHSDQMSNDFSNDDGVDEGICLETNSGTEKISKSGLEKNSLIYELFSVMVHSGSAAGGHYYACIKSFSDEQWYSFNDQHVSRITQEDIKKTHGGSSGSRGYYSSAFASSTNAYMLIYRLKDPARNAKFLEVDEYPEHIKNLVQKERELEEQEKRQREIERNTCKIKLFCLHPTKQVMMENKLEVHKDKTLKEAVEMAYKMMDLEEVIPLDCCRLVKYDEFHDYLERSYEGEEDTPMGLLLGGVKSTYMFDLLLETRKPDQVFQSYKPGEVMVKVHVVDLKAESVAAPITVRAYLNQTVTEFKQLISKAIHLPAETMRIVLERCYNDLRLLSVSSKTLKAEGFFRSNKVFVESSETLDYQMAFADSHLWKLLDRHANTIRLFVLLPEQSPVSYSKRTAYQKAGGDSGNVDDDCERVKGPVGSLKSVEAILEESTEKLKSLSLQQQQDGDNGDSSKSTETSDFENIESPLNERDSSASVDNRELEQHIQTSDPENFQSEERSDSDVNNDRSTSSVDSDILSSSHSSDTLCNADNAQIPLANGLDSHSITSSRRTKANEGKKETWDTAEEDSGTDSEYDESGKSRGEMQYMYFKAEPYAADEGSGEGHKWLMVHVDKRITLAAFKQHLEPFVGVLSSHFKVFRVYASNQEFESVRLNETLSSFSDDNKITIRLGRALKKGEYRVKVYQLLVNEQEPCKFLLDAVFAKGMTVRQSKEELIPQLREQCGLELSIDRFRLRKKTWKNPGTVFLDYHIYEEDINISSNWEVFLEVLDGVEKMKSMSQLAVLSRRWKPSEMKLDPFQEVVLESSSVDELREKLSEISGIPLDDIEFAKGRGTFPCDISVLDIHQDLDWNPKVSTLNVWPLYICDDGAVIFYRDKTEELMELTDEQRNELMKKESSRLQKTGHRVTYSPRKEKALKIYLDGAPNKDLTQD
Method in brief: as §1

USP48 = target: T3, USP48 (UniProt Q86UV5)
T3 sequence (whole entry): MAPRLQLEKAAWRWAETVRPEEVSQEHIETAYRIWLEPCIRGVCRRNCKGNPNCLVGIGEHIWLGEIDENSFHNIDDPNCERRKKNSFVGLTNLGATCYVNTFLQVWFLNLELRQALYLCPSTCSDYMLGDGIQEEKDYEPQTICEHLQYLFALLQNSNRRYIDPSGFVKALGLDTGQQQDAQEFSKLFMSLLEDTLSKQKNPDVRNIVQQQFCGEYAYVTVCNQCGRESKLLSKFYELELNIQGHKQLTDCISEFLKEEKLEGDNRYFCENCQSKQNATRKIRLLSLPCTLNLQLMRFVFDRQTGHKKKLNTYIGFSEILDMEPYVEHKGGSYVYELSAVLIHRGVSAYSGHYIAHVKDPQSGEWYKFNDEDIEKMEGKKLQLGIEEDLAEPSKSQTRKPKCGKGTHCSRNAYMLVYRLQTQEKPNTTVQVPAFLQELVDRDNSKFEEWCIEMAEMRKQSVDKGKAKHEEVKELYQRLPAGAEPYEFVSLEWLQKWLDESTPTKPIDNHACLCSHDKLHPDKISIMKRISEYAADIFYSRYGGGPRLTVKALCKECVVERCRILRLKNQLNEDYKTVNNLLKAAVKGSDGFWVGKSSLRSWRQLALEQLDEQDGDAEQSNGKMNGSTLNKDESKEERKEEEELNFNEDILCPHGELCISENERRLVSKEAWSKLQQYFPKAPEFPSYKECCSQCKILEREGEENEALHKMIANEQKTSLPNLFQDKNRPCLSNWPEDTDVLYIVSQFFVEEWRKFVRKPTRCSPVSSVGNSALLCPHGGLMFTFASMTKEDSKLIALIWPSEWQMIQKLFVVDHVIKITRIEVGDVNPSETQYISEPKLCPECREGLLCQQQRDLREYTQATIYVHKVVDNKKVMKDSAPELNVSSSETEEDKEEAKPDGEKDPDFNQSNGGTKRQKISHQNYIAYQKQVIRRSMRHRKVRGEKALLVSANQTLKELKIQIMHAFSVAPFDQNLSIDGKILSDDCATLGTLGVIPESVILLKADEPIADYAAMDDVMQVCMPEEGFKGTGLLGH
Method in brief: as §1

USP5 = target: T4, USP5 (UniProt P45974)
T4 sequence (whole entry): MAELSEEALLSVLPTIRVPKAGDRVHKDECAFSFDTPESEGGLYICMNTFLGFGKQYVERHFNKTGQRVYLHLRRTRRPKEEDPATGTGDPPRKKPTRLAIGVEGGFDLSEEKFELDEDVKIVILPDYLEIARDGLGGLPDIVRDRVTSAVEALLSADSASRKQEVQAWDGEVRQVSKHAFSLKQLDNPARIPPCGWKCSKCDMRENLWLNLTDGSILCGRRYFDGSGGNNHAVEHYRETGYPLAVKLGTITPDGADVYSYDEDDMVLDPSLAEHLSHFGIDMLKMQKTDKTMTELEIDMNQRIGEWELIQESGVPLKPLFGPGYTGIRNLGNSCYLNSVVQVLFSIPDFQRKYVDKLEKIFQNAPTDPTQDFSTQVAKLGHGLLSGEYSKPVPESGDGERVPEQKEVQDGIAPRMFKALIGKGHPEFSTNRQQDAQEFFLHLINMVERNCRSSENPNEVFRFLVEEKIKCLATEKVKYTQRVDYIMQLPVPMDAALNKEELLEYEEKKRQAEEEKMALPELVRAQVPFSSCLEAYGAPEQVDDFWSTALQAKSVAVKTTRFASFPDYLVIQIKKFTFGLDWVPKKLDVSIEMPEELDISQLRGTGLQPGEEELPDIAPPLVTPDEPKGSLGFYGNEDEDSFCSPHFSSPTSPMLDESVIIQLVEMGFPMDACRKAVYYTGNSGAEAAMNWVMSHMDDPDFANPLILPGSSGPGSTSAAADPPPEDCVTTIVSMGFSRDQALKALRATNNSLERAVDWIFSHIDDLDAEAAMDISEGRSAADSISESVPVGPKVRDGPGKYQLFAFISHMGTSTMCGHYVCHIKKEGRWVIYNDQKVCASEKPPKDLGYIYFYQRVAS
Method in brief: as §1

USP54 = USP54 (UniProt Q70EL1)
USP54, sequence (Q70EL1 whole entry): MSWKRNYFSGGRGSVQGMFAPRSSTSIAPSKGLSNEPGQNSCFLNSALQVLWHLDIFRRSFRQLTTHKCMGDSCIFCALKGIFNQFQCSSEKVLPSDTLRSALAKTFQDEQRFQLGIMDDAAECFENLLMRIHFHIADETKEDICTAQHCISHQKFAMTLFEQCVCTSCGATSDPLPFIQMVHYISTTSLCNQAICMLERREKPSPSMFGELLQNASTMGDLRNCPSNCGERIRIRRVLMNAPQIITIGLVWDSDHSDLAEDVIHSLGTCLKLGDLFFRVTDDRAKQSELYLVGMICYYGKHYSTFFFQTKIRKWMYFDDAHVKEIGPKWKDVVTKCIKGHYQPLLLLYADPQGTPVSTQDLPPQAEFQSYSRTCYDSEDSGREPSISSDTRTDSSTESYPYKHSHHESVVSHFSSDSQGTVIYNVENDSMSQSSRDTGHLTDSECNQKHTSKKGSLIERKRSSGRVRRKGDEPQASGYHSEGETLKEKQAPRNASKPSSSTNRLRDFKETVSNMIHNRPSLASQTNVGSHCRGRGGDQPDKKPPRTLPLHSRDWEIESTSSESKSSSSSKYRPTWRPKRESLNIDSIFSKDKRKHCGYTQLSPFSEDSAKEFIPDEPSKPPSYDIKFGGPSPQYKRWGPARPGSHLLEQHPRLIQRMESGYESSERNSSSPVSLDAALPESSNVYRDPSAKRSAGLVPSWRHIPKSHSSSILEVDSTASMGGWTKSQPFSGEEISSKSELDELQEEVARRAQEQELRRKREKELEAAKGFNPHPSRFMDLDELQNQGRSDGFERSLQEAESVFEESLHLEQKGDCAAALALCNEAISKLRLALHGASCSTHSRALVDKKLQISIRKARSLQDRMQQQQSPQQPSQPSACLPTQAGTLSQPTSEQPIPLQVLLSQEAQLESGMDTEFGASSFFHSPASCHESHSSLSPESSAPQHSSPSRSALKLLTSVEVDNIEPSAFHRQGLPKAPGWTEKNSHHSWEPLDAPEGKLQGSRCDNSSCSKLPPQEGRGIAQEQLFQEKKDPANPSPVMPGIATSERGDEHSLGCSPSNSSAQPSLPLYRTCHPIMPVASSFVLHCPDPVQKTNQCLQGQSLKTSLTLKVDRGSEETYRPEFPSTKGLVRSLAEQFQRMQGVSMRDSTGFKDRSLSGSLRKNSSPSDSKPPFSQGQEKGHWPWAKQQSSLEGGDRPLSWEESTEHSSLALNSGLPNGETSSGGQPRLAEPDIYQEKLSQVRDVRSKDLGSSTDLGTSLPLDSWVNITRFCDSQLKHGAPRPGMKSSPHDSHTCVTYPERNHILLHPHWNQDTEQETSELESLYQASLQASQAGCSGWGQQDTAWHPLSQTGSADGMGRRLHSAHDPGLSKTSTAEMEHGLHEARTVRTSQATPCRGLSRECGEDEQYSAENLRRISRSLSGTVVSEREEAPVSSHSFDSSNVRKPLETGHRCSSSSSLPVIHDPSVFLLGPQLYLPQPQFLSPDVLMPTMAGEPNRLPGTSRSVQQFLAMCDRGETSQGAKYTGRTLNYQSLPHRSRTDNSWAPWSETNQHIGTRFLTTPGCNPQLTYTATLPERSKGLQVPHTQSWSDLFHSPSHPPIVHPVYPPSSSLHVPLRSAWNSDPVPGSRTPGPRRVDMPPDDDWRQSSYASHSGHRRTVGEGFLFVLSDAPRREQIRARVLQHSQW
Method in brief: as §1

USP7 = USP7 (UniProt Q93009)
USP7, sequence (Q93009 whole entry, looked up): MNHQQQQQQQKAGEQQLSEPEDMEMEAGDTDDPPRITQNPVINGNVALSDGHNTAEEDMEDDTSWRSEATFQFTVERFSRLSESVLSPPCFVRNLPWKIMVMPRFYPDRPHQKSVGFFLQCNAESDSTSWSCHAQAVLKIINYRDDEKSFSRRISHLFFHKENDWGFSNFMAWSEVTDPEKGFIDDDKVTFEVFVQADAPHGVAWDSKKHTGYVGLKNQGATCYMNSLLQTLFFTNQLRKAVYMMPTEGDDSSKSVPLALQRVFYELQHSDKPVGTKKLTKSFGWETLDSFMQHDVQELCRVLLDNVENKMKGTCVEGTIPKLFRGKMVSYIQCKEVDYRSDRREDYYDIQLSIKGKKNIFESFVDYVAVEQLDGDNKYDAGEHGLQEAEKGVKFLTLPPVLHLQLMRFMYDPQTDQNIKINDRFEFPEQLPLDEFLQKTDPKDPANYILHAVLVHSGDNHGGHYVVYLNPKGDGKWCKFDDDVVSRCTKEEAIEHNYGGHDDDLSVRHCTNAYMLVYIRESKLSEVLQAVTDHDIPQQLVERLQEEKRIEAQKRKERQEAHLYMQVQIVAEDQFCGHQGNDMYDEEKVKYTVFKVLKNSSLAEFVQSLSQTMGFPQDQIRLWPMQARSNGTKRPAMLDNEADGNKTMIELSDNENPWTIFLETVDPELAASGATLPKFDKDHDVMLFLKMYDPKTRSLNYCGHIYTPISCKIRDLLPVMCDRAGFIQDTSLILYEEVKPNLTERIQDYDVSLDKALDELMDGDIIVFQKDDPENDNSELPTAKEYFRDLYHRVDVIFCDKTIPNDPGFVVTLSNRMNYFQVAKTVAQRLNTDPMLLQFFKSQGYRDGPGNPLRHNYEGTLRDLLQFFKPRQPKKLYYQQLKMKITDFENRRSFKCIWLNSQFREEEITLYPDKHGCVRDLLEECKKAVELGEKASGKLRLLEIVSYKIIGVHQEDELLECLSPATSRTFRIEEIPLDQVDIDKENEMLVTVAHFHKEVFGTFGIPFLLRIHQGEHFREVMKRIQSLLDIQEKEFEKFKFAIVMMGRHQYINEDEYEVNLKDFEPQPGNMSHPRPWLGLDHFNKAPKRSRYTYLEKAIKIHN
Method in brief: as §1

USP8 = target: T5, USP8 (UniProt P40818)
T5 sequence (whole entry): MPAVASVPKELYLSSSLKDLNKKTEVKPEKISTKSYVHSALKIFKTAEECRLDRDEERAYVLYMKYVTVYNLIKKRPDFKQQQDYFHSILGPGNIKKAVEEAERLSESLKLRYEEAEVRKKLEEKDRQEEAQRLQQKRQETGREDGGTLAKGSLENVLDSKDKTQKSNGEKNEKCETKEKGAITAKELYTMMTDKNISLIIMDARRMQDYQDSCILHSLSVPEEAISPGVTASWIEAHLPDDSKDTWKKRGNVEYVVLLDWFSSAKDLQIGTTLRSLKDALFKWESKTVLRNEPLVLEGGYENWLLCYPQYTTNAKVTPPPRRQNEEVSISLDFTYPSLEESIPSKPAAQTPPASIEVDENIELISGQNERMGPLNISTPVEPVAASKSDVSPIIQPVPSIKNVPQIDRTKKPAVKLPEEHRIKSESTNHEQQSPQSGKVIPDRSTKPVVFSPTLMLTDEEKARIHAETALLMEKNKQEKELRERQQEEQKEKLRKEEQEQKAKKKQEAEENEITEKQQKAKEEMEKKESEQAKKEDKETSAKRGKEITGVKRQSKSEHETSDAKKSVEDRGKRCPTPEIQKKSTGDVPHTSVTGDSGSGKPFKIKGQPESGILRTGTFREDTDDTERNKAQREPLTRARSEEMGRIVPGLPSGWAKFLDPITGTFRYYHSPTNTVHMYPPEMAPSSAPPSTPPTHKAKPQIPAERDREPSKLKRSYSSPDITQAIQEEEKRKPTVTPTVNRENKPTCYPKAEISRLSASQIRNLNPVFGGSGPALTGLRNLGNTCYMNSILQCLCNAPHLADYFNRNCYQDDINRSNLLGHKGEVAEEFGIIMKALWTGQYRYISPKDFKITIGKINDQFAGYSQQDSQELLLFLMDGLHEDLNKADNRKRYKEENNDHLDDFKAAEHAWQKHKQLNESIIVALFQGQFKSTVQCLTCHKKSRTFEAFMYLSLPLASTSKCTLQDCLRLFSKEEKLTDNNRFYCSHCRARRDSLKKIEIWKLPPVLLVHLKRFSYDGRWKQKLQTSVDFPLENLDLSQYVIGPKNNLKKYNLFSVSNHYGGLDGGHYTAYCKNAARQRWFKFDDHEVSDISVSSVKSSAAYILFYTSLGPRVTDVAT
Method in brief: as §1

USP9X = USP9X (UniProt Q93008)
Method in brief: as §1

UniProt O00487 = target: UniProt O00487
UniProt O00487, sequence (O00487 whole entry): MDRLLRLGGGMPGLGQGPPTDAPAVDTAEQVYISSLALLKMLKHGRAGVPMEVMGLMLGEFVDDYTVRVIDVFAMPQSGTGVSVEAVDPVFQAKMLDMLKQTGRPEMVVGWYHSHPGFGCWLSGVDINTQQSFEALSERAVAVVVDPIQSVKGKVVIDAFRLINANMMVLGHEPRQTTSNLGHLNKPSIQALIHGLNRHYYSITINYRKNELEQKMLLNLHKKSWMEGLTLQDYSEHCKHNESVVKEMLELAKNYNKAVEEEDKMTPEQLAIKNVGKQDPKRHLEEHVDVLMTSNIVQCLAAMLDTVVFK
Method in brief: as §1

Measured: log2 ratio of Biotin-Ahx-Ub-VS probe labelling

CN1C(=O)c2ccc(NC(=O)CCl)cc2C1=O
inactive: USP42 0.714 | USP46 -0.152 | USP47 -0.217 | USP48 -0.208 | USP5 -0.508 | USP54 0.112 | USP7 -0.743 | USP8 -0.236 | USP9X -0.202 | UniProt O00487 0.0214

— the supplement of paper PMC11732987, “Enantioselective OTUD7B fragment discovery through chemoproteomics screening and high-throughput optimisation” (Communications Chemistry, 2025)
